Compounds with a hit are over-represented: about 18% of the library has one in this group of screens.
TDP1 block – TDP1 (human) enzyme inhibition; recombinant TDP1, AlphaScreen DNA substrate cleavage; actives 0.28% (n = 350,000); Potency, µM (titrated, usually from 130 µM), usual class: inhibitors; Q9NUW8; AID 485290; also: nearly all actives have a fitted effect of over 40% in size
Target sequence (Q9NUW8 whole entry, looked up): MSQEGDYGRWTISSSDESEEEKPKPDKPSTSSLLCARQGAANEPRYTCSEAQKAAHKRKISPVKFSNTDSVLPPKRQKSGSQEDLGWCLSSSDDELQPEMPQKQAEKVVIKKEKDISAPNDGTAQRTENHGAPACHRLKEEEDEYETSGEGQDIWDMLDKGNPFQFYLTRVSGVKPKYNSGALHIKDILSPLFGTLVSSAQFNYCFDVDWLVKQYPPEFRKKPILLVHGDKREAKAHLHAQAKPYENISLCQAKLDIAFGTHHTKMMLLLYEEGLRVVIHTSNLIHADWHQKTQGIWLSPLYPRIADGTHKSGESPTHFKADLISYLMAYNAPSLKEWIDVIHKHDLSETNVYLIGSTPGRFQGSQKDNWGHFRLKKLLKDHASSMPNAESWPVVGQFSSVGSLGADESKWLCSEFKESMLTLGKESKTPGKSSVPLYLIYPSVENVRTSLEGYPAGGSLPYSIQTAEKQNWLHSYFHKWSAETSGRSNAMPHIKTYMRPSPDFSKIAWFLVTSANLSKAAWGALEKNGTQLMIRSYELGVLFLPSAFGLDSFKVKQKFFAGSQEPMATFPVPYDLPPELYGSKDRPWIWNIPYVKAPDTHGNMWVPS
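Enzyme-compound mixtures sat 15 min at room temperature, followed by a 5 min reaction with 15 nM final substrate and 10 min with AlphaScreen beads. Recombinant human Tdp1 was used at 1 nM final.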
IL1B secr inh – inhibitors of inflammasome signaling (IL-1 beta secretion) | THP-1 LPS/ATP IL-1B secretion, AlphaLISA, 16 h; active compounds read low | activity change, % at 57.5 µM | actives 4.7% (n = 360,000); in the data active = activity change below about -50%; inconclusive = mostly about -30% to -49%
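THP-1 cells pretreated 1 hr with compounds (up to 57.5 uM final), then stimulated with LPS (250 ng/mL final) plus ATP (1.25 mM final); secreted IL-1B measured by AlphaLISA after 16 hr, decreased signal indicating inhibition.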
DT40 TDP1 no CPT – qHTS for Inhibitors of human tyrosyl-DNA phosphodiesterase 1 (TDP1): qHTS in cells in absence of CPT | Potency, µM (titrated, usually from 46.2 µM), actives largely listed as inhibitors | actives 15% (n = 420,000) | DT40 Tdp1-/- hTDP1 cells, no CPT, ATP luminescence, 48 h; also: nearly all actives have a fitted effect of over 55% in size
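Readout: luminescence from CellTiter-Glo after 30 min in the dark at RT. Cells: DT40 Tdp1-/- with stable hTDP1, 400/well. Exposure: compounds alone, ≥48 hr, 37 °C.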
TDP1 cell CPT – DT40-hTDP1 cell growth loss with CPT; chicken DT40 Tdp1-/-;hTDP1 cells + 20 nM CPT, ATP luminescence, 48 h; Potency, µM (top dose mostly 46.2 µM), most hits filed as inhibitors; actives 12% (n = 420,000); AID 686979; also: nearly all actives have a fitted effect of over 55% in size
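Chicken DT40 Tdp1-/- cells stably complemented with human TDP1 were seeded at 400 cells/well in medium containing 20 nM camptothecin, exposed to pin-transferred compounds, and grown at 37 °C for at least 48 hr. Viability was read as ATP luminescence.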
TGFb SMAD3 inh – inhibitors of TGF-b signaling; actives 1.2% (n = 410,000); Potency, µM (highest dose often 46.1 µM), usual class: inhibitors; HepG2 CAGA-GFP TGF-b/SMAD3 reporter, GFP fluorescence, 18 h; TGF-beta stimulated, 500 pg/mL final; also: nearly all actives have a fitted effect of over 65% in size
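Smad-responsive CAGA-GFP expression was quantified in HEPG2 cells exposed to compounds and 500 pg/mL final TGF-beta for 18 h at 37 degrees C; unstimulated wells defined full inhibition.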
HepG2 tox – counter-screen for TGF-b inhibitors: cytotoxicity in HepG2 cells | actives 0.76% (n = 410,000) | HepG2 CAGA-GFP viability, ATP luminescence, 18 h | Potency, µM (titrated, usually from 46.1 µM), most hits filed as cytotoxic
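CellTiter-Glo luminescence gave cytotoxicity after 18 hours at 37 degrees C. The cells were HepG2 CAGA-GFP in 1% FBS DMEM, stimulated with 500 pg/mL TGF-beta after compound addition. %Activity was normalised to no-cell wells (complete cell-killing) and DMSO (no toxicity), and curves were fitted and classified.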
Numbers stand for hits; . = inactive; ? = inconclusive; / = not tested or not shown; ! = not active in a repeat; [ ] = dose if it differs, or a comment. Unless noted, calls follow the shape of the dose curve; as a rule, active = well fitted curve in the direction sought with a large enough effect; inconclusive = small, poorly fitted or top-dose-only effect, or another doubt; inactive = no such curve, though single readings can be large; an effect the other way counts as inactive or inconclusive.

SMILES	TDP1 block	IL1B secr inh	DT40 TDP1 no CPT	TDP1 cell CPT	TGFb SMAD3 inh	HepG2 tox
Cc1ccc(CSCC(=O)N2CCN(c3ccccc3F)CC2)cc1	.	/	?	?	.	.
CCCn1c2ccccc2c2cc(C(=O)O)ccc21	.	.	.	.	.	.
O=c1oc(CCCO)cc2ccc(C#Cc3ccsc3)cc12	.	.	18µM	?	?	.
COc1cc(C(O)c2nc(-c3cc(F)cc(F)c3)cs2)ccc1F (stereo not given)	/	.	14.6µM	23.1µM	.	.
Cc1cc(NC(=O)c2ccccc2C)n(-c2cccc(F)c2)n1	/	.	.	.	.	.
COc1ccc2oc(-c3cccc(NC(=O)c4sc5c([N+](=O)[O-])cccc5c4Cl)c3)nc2c1	.	/	/	/	.	.
Cc1cnccc1CN(C)Cc1cn(C)nc1-c1cccc(Cl)c1	.	.	?	?	?	.
O=S1(=O)CCO[C@H]2Cc3ccccc3[C@H]2N1Cc1cccc(F)c1	/	.	.	21µM!	.	.
C/C(=N\NC(=O)C(=O)Nc1cccc(C(F)(F)F)c1)c1ccc(Cl)s1	.	.	?	?	.	.
CC(=O)Nc1nonc1-c1nnc(SCC(=O)Nc2cc(C)cc(C)c2)n1C	.	/	?	.	.	.
N#Cc1cc(C(=O)c2cc(F)ccc2O)cn(Cc2ccccc2)c1=O	.	.	?	.	?	.
CC1(C)CC(=O)C(C=Nc2ccc(N)cc2)=C(O)C1	.	.	.	.	.	.
COc1ccc(-n2nc(C(=O)NCC(=O)N3CCN(c4ccccc4F)CC3)c3ccccc3c2=O)cc1	.	.	23.1µM	18.4µM	.	.
Cc1cccc(N2CCN(C(=O)c3ccc4c(c3)N(Cc3cccc(Cl)c3)C(=O)c3ccccc3S4=O)CC2C)c1 (stereo not given)	.	/	6.5µM	5.8µM	?	.
N#Cc1ccc(C(=O)Nc2cccc3ccccc23)c(F)c1	/	.	.	.	.	.
O=C(CN1CCN(S(=O)(=O)c2ccc(F)cc2)CC1)Nc1cc(C(F)(F)F)ccc1Cl	.	.	?	21µM	.	.
O=Cc1c[nH]c2cccc(OCc3ccccc3)c12	.	-79.3	23.1µM	?	.	.
Cc1ccc(S(=O)(=O)N[C@H]2COC(=O)C/C=C\[C@@H](C)COC(=O)C/C=C\[C@@H]2C)cc1	.[21 µM]	/	/	/	/	/
COc1ccc(Cn2c(SCC(=O)Nc3ccc(OC)cc3)nc3ccccc32)cc1	.	/	?	26µM	?	.
Brc1ccc(CN2CCN(Cc3c[nH]c4ccccc34)CC2)cc1	/	?	9.2µM	2.3µM	?	.
CNC(=O)c1ccc(NC(=O)Cc2ccc(S(=O)(=O)N3CCOCC3)s2)cc1	.	.	.	.	.	.
COc1ccc(CNC(=S)N/N=C/c2ccncc2)cc1	.	.	.	.	.	.
COc1cccc(CN(C)C(=O)CNC(=O)c2sc3ccccc3c2Cl)c1OC	.	-51	?	?	.	.
O=C(Nc1ccc(Br)cc1)c1cccc(N2C(=O)C3C4CCC(C4)C3C2=O)c1 (stereo not given)	.	?	29µM	?	.	.
O=C1C(NS(=O)(=O)c2cccs2)=C(N2CCN(c3cccc(C(F)(F)F)c3)CC2)C(=O)c2ccccc21	.	.	23µM	16µM	?	.
SMILES	TDP1 block	IL1B secr inh	DT40 TDP1 no CPT	TDP1 cell CPT	TGFb SMAD3 inh	HepG2 tox
CS(=O)(=O)N(CC(=O)NCc1ccco1)Cc1ccc(Cl)cc1	.	.	.	.	.	.
Cc1ccc(C(=O)NC2=NC(c3ccc(C)cc3)CC(=O)N2)cc1 (stereo not given)	.	/	.	.	.	.
Cc1nc(C)c(CC(=O)N2CCc3c([nH]c4ccccc34)C2c2ccccn2)s1 (stereo not given)	/	.	?	.	.	.
CC(C)(C)C(=O)c1cnc(Nc2ccccc2Cl)s1	.	?	.	.	.	.
Cc1oc2c(cc(NS(=O)(=O)c3ccc(F)cc3)c3ccccc32)c1C(=O)O	.[0.0935 µM]	.	.	.	.	.
O=C(Nc1cccc(-c2nc3ccccc3s2)c1)c1cccs1	.	.	?	?	?	.
COc1ccccc1C(CNC(=O)c1cc(S(=O)(=O)N2CCOCC2)ccc1C)N1CCCC1 (stereo not given)	.	.	.	.	.	.
COCCn1c(=S)[nH]c2cc(C(=O)N3CCCC(C)C3)ccc2c1=O (stereo not given)	.	.	?	26µM	.	.
O=C(Cn1ncn2c(cc3cc(F)ccc32)c1=O)NC1CCCCC1	.	/	.	.	.	.
CC(=O)c1sc(N/N=C\c2ccccc2O)nc1C	.	-74.2	0.92µM	1.03µM	.	.
CCCCNC1=CC(=O)C(NCCCC)=CC1=O	/	.	16.4µM	23.1µM	.	.
O=C(NCc1cccc(Cl)c1)C1CCCN(c2nn3cc(-c4ccc(F)cc4)nc3s2)C1 (stereo not given)	.	/	23µM	?	.	.
Cc1ccc2c(c1)N(CC(=O)N1CCCCCC1)C(=O)C(C)O2 (stereo not given)	.	.	.	.	.	.
O=C1OC[C@H]2CCCN2C(=O)[C@@H](CC(=O)N(CCO)Cc2ccccc2)C/C=C\CC[C@H]1Cc1ccc(F)cc1	.	?	20.6µM	16.4µM	?	.
O=C(c1ccc([N+](=O)[O-])cc1)N(Cc1ccc(Cl)cc1Cl)N1C(=O)CCCC1=O	.	.	.	.	.	.
COc1ccc(OC)c(NC(=O)C2CCN(Cc3cnn(-c4ccccc4)c3-n3cccc3)CC2)c1	.	.	?	16µM	?	.
CCN(CC)c1ccc(/C=N/NC(=O)c2cccc(S(=O)(=O)Nc3ccccc3OC)c2)c(O)c1	.	.	2.9µM	3.3µM	?	.
N#Cc1ncc(Br)cn1	/	/	.	.	/	/
Cc1ccc(S(=O)(=O)N2CCCOC2CNC(=O)C(=O)NCCc2c[nH]c3ccccc23)cc1 (stereo not given)	.	-59.7	18.4µM	14.6µM	.	.
COc1cccc(CC2(CO)CCCN(Cc3ccc(-c4ccco4)cc3)C2)c1 (stereo not given)	/	.	20.6µM	23.1µM	.	.
COC(=O)C1=C(C(=O)OC)[C@@H]2N(Cc3ccccc3)c3ccccc3[C@@]23C[C@@H](C(=O)OC)N(C(=O)c2cccs2)C3=N1	.[12.3 µM]	.	?	20.6µM	?	.
Cc1ccc(F)cc1NC(=O)/C=C/c1ccc(S(=O)(=O)N2CCOCC2)cc1	.	.	?	?	.	.
O=C(CC(NC(=O)c1ccccc1)c1ccccc1)Nc1cccc2ccccc12 (stereo not given)	.	.	.	.	.	.
Cc1ccc(CS(=O)Cc2ccc(C(=O)N3CCN(c4ccccn4)CC3)o2)cc1 (stereo not given)	.	.	?	21µM	.	.
O=C1CC(N2CCN(c3ccccc3)CC2)C(=O)N1c1cccc(Cl)c1 (stereo not given)	/	.	.	.	.	.
